Measurements taken from PubChem BioAssay (NCATS).
Results filed as inconclusive are left out. Active and inactive are the calls of the source. Calls come from the whole dose curve; as a rule, active = well fitted cell-killing curve with a large enough effect; inconclusive = small, poorly fitted or top-dose-only effect; inactive = no such curve, though single readings can be large or run the other way.

assay: qHTS of pediatric cancer cell lines to identify multiple opportunities for drug repurposing: Primary screen for SK-N-MC cells (AID 1347093); details: SK-N-MC viability, CellTiter-Glo luminescence, 48 h; series mostly up to 46 µM; activity change, negative = cytotoxic: at the top concentration
Text: Drug repurposing or repositioning has been offered as a strategy for drug development in oncology programs. This approach has special potential for childhood cancers and other rare or orphan diseases, where the expected return on new drug development has been a disincentive to pharmaceuticals.
In this project we exploit the poly-pharmacology of drugs to discover new indications via phenotypic screening of a panel of 19 well-characterized cell lines derived from solid tumors seen in children and adolescents. The goal is to identify approved drugs with previously unrecognized anticancer properties that has the potential to reveal new mechanisms and biological processes involved in carcinogenesis or drug resistance. We employed a titration-based paradigm (quantitative high-throughput screening or qHTS), where all compounds were tested at multiple concentrations for their effect on cell viability. Concentration-response curves (CRCs) were derived directly from the primary screen, and both potency and efficacy values were used to identify compounds with robust bioactivity profiles. We screened the NIH Chemical Genomics Center (NCGC) Pharmaceutical Collection (NPC) and Mechanism Interrogation Plate (MIPE) small molecule collections of approved and investigational compounds against these cell lines; and measured metabolically active cells after 48 hours of compound treatment as a proxy for cell viability.
Assay Submitter: Nathalia J. Martinez, National Center for Advancing Translational Sciences, National Institutes of Health, Rockville, MD, USA; email: natalia.martinez@nih.gov
[1] Shen, M et al. Quantitative high-throughput phenotypic screening of pediatric cancer cell lines identifies multiple opportunities for drug repurposing. Oncotarget 2017 Dec 19;9(4):4758-4772. PMID 29435139.
The cells were obtained from University of North Carolina (UNC), Pediatric Preclinical Testing Program (PPT), and Coriell Institute (CI).
qHTS cell viability assay:
Cells were assayed in growth media at a density of 500-1,000 cells/well. Five microliters of cells were dispensed into 1,536-well, white, solid-bottom, TC-treated plates (Greiner Bio One) using a multidrop dispenser and incubated at 37 degrees C, 5% CO2, under a humidified atmosphere for 5 hours. Twenty-three nanoliters of compounds and controls (neutral control DMSO or positive control bortezomib at final concentration of 2.3 µM) were subsequently transferred by Kalypsys pintool. For primary screens, the MIPE collection was tested at 11-point dilutions (final concentrations range from 0.78 nM to 46 µM) and the NPC collection at 8-point dilutions (final concentrations range from 0.59nM to 46 µM). Compounds tested in follow-up screens were assayed at 11-point dilutions. Cells were incubated for 48 hours, followed by addition of 3 uL of CellTiter-Glo (Promega). After a 15 min incubation at room temperature, samples were analyzed for luminescence intensity using a ViewLux High-throughput CCD imager equipped with clear filters.
Potency is the fitted concentration of half-maximal effect.

| Structure (SMILES) | activity change, negative = cytotoxic | Potency |
| --- | --- | --- |
| CCC(=O)Nc1ccc(O)cc1 | 1.74% (inactive) | – |
| Oc1cn2c(n1)Nc1ccc(Cl)c(Cl)c1C2 | -5.05% [at 16.1 µM] (inactive) | – |
| O=C(O)CC(O)C(=O)O (stereo not given) | 3.08% (inactive) | – |
| COc1ccc2[nH]c(S(=O)Cc3ncc(C)c(OC)c3C)nc2n1 (stereo not given) | 38.2% (inactive) | – |
| O=C(O)Cc1sc(-c2ccccc2)nc1-c1ccc(Cl)cc1 | -9.81% (inactive) | – |
| c1ccc(CN(CC2=NCCN2)c2ccccc2)cc1 | -11.3% (inactive) | – |
| NC(N)=NCCC[C@H](N)C(=O)O | -27.1% [at 4.84 µM] (inactive) | – |
| CCN(CC)CCNC(C(=O)OCCC(C)C)c1ccccc1 (stereo not given) | -10.2% (inactive) | – |
| COc1ccc2cc1Oc1ccc(cc1)C[C@H]1c3c(cc4c(c3Oc3cc5c(cc3OC)CCN(C)[C@@H]5C2)OCO4)CCN1C | – | 15000 nM (active) |
| O=C(O)COc1nn(Cc2ccccc2)c2ccccc12 | 11.2% (inactive) | – |
| [O-][n+]1cccc(CO)c1 | -16.4% (inactive) | – |
| O=C(O)c1ccccc1-c1ccc(C(F)(F)F)cc1 | -6.5% (inactive) | – |
| O=c1cc[nH]c(=O)[nH]1 | -8.67% (inactive) | – |
| O=S(=O)(O)c1cc(I)c(O)c2ncccc12 | -16% (inactive) | – |
| CC(C)(C)C(=O)C(Oc1ccc(Cl)cc1)n1ccnc1 (stereo not given) | -13.3% (inactive) | – |
| CC[C@H]1CN2CCc3cc(OC)c(OC)cc3[C@@H]2C[C@@H]1C[C@H]1NCCc2cc(OC)c(OC)cc21 | – | 211 nM (active) |
| CC12CCC(CC1)C(C)(C)O2 | 4.67% (inactive) | – |
| COc1ccc2cc1Oc1cc3c(cc1OC)CC[N+](C)(C)[C@H]3Cc1ccc(cc1)Oc1c(OC)c(OC)cc3c1[C@@H](C2)[N+](C)(C)CC3 | 0.888% (inactive) | – |
| Cc1cccc(C)c1NC(=O)CN(CC(=O)O)CC(=O)O | 6.52% (inactive) | – |
| NCCNCCNCCN | 10.6% (inactive) | – |

| Structure (SMILES) | activity change, negative = cytotoxic | Potency |
| --- | --- | --- |
| Cc1cc(CC(=O)O)n(C)c1C(=O)c1ccc(Cl)cc1 | -12.4% (inactive) | – |
| CC(=O)Nc1ccc(/C=N/NC(N)=S)cc1 | 10.6% (inactive) | – |
| CO/N=C(\C(=O)N[C@@H]1C(=O)N2C(C(=O)O)=C(CSc3nc(=O)c(O)nn3C)CS[C@H]12)c1csc(N)n1 | 3.4% (inactive) | – |
| O=c1cc[nH]c(=S)[nH]1 | – | 2660 nM (active) |
| CC(CN1c2ccccc2Sc2ccccc21)N(C)C (stereo not given) | -1.33% (inactive) | – |
| N[C@@H](CSSC[C@H](N)C(=O)O)C(=O)O | -7.24% [at 0.597 µM] (inactive) | – |
| N[C@@H](CSCCCO)C(=O)O | -18.8% [at 16.1 µM] (inactive) | – |
| OC[C@H]1O[C@@H](O[C@@H]2[C@@H](CO)O[C@](O)(CO)[C@H]2O)[C@H](O)[C@@H](O)[C@H]1O | -15.4% (inactive) | – |
| CN(C)CCCO[C@@H]1[C@H]2OC(C)(C)O[C@H]2O[C@@H]1C(O)CO (stereo not given in full) | -11.8% (inactive) | – |
| CC(O)CN(CCN(CC(C)O)CC(C)O)CC(C)O (stereo not given) | -13.5% (inactive) | – |
| CC(COc1ccccc1)NC(C)C(O)c1ccc(O)cc1 (stereo not given) | 19.3% (inactive) | – |
| C/C(=C(\CCOP(=O)(O)O)SC(=O)c1ccccc1)N(C=O)Cc1cnc(C)nc1N | -16.7% [at 4.84 µM] (inactive) | – |
| CC1(C)S[C@@H]2[C@H](NC(=O)Cc3ccccc3)C(=O)N2[C@H]1C(=O)O (tested in a mixture with another compound) | -23.6% (inactive) | – |
| CC(C)(O)c1ccccc1CC[C@@H](SCC1(CC(=O)O)CC1)c1cccc(/C=C/c2ccc3ccc(Cl)cc3n2)c1 | 9.63% (inactive) | – |
| CCN(CC)CCNC(=O)c1c(C)[nH]c(/C=C2\C(=O)Nc3ccc(F)cc32)c1C | – | 2370 nM (active) |
| Cc1ncc(COP(=O)(O)O)c(C=O)c1O | -18.7% (inactive) | – |
| CN1[C@@H]2CC(OC(=O)[C@H](CO)c3ccccc3)C[C@H]1[C@@H]1O[C@@H]12 (stereo not given in full) | -26.4% (inactive) | – |
| NS(=O)(=O)c1cc2c(cc1C(F)(F)F)NC(Cc1ccccc1)NS2(=O)=O (stereo not given) | -8.96% (inactive) | – |
| O=C(O)CN1C(=O)c2cccc3cccc(c23)C1=O | -19% (inactive) | – |
| CN(N=O)C(=O)N[C@@H]1[C@@H](O)[C@H](O)[C@@H](CO)O[C@@H]1O | 7.7% (inactive) | – |
